# From PubChem BioAssay AID743445 (Broad Institute, 2014)
# Out of some 310,000 compounds screened, about 1,700 (0.55%) were called active. Cut-off read from the data, not from the text of the source: active = inhibition above about 50%; inactive = the rest. The entries come from a sample that favours actives as a whole.
# Molecular target: Histone-lysine N-methyltransferase NSD2 (Homo sapiens) (UniProt O96028)
# Test: blockers of NSD2 lysine methylation activity – biochemical, AlphaScreen, single concentration, set 2, primary screen (AID 743445)
# Settings: NSD2 peptide methylation, 120 min, at 12.5 µM, hits give high values
# Sequence of Histone-lysine N-methyltransferase NSD2 (Homo sapiens) (O96028 whole entry, looked up): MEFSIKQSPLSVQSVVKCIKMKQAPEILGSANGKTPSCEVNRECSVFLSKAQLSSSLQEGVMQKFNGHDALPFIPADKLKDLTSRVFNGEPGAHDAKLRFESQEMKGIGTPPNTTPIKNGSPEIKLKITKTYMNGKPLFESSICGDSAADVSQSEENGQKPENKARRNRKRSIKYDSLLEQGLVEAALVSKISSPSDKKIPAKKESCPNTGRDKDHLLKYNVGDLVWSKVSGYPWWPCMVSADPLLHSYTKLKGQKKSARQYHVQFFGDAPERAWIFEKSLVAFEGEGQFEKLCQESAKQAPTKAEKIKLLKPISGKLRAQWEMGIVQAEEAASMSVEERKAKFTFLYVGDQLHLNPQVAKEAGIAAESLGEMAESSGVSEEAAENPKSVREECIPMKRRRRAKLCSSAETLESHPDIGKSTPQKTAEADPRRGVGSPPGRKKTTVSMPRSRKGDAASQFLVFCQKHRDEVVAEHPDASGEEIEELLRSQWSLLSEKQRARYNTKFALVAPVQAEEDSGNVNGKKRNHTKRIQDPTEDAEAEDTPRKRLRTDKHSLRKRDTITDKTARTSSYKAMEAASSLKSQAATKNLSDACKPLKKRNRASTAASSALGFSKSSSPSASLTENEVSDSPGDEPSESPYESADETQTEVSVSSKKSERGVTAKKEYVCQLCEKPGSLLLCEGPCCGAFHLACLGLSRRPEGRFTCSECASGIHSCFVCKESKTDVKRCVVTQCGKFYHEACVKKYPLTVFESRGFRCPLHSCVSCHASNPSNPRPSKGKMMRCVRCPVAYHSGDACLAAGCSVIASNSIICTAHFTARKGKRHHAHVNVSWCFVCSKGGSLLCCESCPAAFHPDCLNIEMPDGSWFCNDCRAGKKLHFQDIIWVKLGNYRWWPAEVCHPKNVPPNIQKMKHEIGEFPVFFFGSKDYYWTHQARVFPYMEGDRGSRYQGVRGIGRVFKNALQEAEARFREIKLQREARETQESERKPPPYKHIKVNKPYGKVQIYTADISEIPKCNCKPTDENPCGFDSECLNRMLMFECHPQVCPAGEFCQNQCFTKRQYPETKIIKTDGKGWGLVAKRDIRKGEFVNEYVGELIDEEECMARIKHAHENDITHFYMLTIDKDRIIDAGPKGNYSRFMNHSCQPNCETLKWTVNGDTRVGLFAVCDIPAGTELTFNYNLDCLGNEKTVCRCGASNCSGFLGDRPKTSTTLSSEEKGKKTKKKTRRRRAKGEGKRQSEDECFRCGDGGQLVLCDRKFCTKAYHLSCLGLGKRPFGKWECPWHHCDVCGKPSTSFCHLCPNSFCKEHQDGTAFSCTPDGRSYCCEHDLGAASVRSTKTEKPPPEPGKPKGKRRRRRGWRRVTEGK
row,Compound,inhibition
1,O=c1c2ccccc2[nH]c(=S)n1-c1cccc(Cl)c1,-7.59% (inactive)
2,CC12CCC(O)CC1CCC1C2CCC2(C)C(C(=O)CC(O)C(F)(F)F)CCC12 (stereo not given),-0.54% (inactive)
3,CO[C@H]([C@H](C)/C=C/N(C)C=O)[C@@H](C)C(=O)CC[C@H](C)[C@H](O)[C@H](C)[C@H]1OC(=O)/C=C/C(C)=C/[C@H](O)[C@H](OC)C[C@@H]2C=CC[C@@H](C[C@H](OC)[C@@]3(CO3)[C@@H](OC)C[C@@H](OC)[C@@H]1C)O2,-2.92% (inactive)
4,O=C1NC(=O)C(CCOc2ccccc2)(CCc2ccccc2)C(=O)N1,1.16% (inactive)
5,COc1cccc(N2C(=O)NC(=O)/C(=C\c3cn(C)c4ccccc34)C2=O)c1,1.25% (inactive)
6,O=P(OC1=CCCCC1)(c1ccccc1)c1ccccc1,1.12% (inactive)
7,COc1ccc(CN2C(=O)NC(=O)/C(=C\c3ccc(OC)c(OC)c3OC)C2=O)cc1,1.88% (inactive)
8,Cc1cc(N2C(=O)C3CCCN3C2c2ccc(Cl)c(Cl)c2)no1 (stereo not given),84.4% (active)
9,C[C@]12CCCCC1=CC(=O)C1C2CC[C@@]2(C)C1C[C@@H](F)[C@@H]2O (stereo not given in full),-1.58% (inactive)
10,O=C(c1ccccc1)C(O)(CN1CCCCC1)c1ccccc1 (stereo not given),1.13% (inactive)
11,CCC(C)(O)C(=O)OC1C(=O)OC2CC3C(C)=CC(=O)C(O)C3(C)C3C4(O)OCC23C1C(C)C4O (stereo not given),-0.572% (inactive)
12,COc1ccc(C2C=C(C)Oc3c2c(=O)oc2ccccc32)cc1OC (stereo not given),1.06% (inactive)
13,CC(=O)C1(O)CCC2C3CCC4=C(Cl)C(=O)CCC4(C)C3CCC21C (stereo not given),-5.24% (inactive)
14,COc1cccc(N2C(=O)NC(=O)/C(=C\c3ccc([N+](=O)[O-])s3)C2=O)c1,59% (active)
15,O=C1NC(=O)N(c2ccccc2)C(=O)/C1=C/c1ccc([N+](=O)[O-])s1,73.4% (active)
16,CC(=O)OC1C2(CC3N4C(=O)C5(CO)SSC4(CC31O)C(=O)N5C)OC(C)C(C)(C)C2=O (stereo not given),133% (active)
17,CCN1C(=O)NC(=O)C2(CCCC2)C1=O,27.8% (inactive)
18,O=C1NC(=O)C(Cc2ccccc2)C(=O)N1,-1.35% (inactive)
19,CC(=CCOc1ccc2ccc(=O)oc2c1)C1=CC(=O)C(C)(C)O1,0.448% (inactive)
20,O=C1NC(=O)N(c2ccc(F)cc2)C(=O)/C1=C/c1ccc2c(c1)CCCN2Cc1ccccc1,16.6% (inactive)
21,O=c1c2ccccc2nc(CBr)n1-c1ccc(Cl)cc1,-1.22% (inactive)
22,c1cc2c(c(NC3=NCCCS3)c1)CCCC2,8.89% (inactive)
23,Cc1c(C(=O)O)cccc1-n1c(C)cc(/C=C2\C(=O)NC(=O)N(c3ccc4c(c3)OCO4)C2=O)c1C,65.9% (active)
24,Cc1cc(/C=C2/C(=O)NC(=O)N(Cc3ccco3)C2=O)c(C)n1-c1ccc(C(=O)O)cc1,36.8% (inactive)
25,Cc1ccccc1N1C(=O)NC(=O)/C(=C\c2cc(C)n(C)c2C)C1=O,5.19% (inactive)
